Source: PubChem
ROMK mod: human ROMK K+ channel modulation, primary screen; Tet-inducible ROMK, thallium flux fluorescence; actives lie on both sides; B-score at 10 µM; 130,000 tested, 2% active;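 active = signal ratio slope over the read window, or its plate-corrected B-score, at least 3 SD from the plate mean, either direction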;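 note: B-score of the F/F0 ratio slope over 7 to 12 s after thallium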
Target sequence (P48048 whole entry, looked up): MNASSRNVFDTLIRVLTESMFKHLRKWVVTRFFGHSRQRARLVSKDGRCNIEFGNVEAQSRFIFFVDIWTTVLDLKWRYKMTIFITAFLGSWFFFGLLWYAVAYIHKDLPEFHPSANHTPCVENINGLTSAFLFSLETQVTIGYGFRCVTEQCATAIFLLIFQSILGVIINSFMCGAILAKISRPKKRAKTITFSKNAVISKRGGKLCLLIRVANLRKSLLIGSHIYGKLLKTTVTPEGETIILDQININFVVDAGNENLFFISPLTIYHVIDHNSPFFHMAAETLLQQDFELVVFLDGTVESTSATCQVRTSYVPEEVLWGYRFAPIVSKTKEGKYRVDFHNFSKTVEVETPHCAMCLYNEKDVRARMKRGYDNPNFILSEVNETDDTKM
L major viab: Leishmania major promastigote growth inhibition; 200,000 tested, 9% active; AID 1063; inhibition, % at 10 µM; Leishmania major promastigotes, resazurin fluorescence viability; in the data active = inhibition above about 50%;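 note: promastigotes grown with compound for 44 hours at 28 °C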
KCC2 mod: modulates chloride dependent transport by human KCC2. KCC2 cells, thallium flux FluoZin-2 fluorescence. 190,000 tested, 2.2% active. Q9H2X9. B-score of Tl+ flux slope (higher = more flux/activation; lower = inhibition) at 10 µM;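 active = thallium flux slope and its plate-corrected score both differing from the plate sample mean at a set confidence after two filtering rounds, in either direction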;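 note: slope of fluorescence scaled to starting intensity during 10 to 20 s after thallium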
Calpain2 inh: inhibitors of pig calpain II. purified calpain II, fluorogenic peptide substrate, 30 min. 220,000 tested, 0.37% active. inhibition, % at 16 µM. AID 1236;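 active = inhibition above about 50%, limit read from the data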
WT yeast gro inh: growth inhibition of WT yeast, mitochondrial fusion screen | mitochondrial fusion phenotypic screen, WT strain | inhibition, % at 10 µM | 190,000 tested, 2.1% active | AID 1362; in the data active = inhibition above about 58%; tested in S. cerevisiae
The depositor's hits bear a star. This is a sample that favours compounds with a hit; in the whole collection about 12% have one here.

Results for CCOC(=O)N1CCN(CC(O)COCc2ccccc2)CC1 (stereo not drawn) ?
L major viab: 66*; KCC2 mod: 0.3; Calpain2 inh: -6; WT yeast gro inh: -7

What do the screens show for `O=C1C2Sc3[nH]c(=O)sc3C(c3cc([N+](=O)[O-])ccc3O)C2C(=O)N1c1ccccc1` (stereo not drawn)?
ROMK mod: -1.4; KCC2 mod: -0.89; Calpain2 inh: -10

How did O=C(Nc1ccc(N2CCCC2)c(Cl)c1)c1cccnc1 do in these assays?
L major viab: 68*; KCC2 mod: -0.64; Calpain2 inh: 13; WT yeast gro inh: 14

What do the screens show for `CC1(C)CC(=O)C2=C(C1)N(Cc1ccccc1)C(=O)C2(O)C(F)(F)F` (stereo not drawn)?
L major viab: 66*; KCC2 mod: -0.7; Calpain2 inh: 20; WT yeast gro inh: 5

What do the screens show for `CCOC(=O)c1cc2c(=O)n3ccccc3nc2n(C(C)C)c1=NC(=O)c1c(-c2c(F)cccc2Cl)noc1C`?
L major viab: 99*; KCC2 mod: -0.39; Calpain2 inh: -110; WT yeast gro inh: 38

Results for O=C(c1ccc(Cl)cc1)N1CCC(O)(CSc2ccc(Cl)cc2Cl)CC1 ?
L major viab: 5; KCC2 mod: 0.02; Calpain2 inh: 11; WT yeast gro inh: 71*

Results for O=C(Nc1ccc(-c2nc3ccccc3[nH]2)cc1)C1CCCO1 (stereo not drawn) ?
L major viab: 6; Calpain2 inh: -53; WT yeast gro inh: 69*

How did COc1ccc(CNC(=O)COC(=O)CCCOc2ccc(Cl)cc2Cl)cc1 do in these assays?
L major viab: -8; KCC2 mod: -0.42; Calpain2 inh: 27; WT yeast gro inh: -6

What do the screens show for `Cc1cc(C)nc(NS(=O)(=O)c2ccc(NC(=O)c3ccc4c(c3)OCCO4)cc2)n1`?
ROMK mod: 1.1; L major viab: 4; KCC2 mod: 0.8; Calpain2 inh: 1; WT yeast gro inh: -1

Results for COc1ccc(N(C(=O)c2ccco2)S(=O)(=O)c2cc(Cl)c(Cl)cc2Cl)cc1 ?
ROMK mod: 0.56; L major viab: 6; KCC2 mod: -0.15; Calpain2 inh: 54*; WT yeast gro inh: 59*

What do the screens show for `c1ccc(CC2CCN(c3ncnc4sccc34)CC2)cc1`?
ROMK mod: -1.3; L major viab: 20; KCC2 mod: -2.8; Calpain2 inh: 40; WT yeast gro inh: 63*

How did COc1cccc(/C=C/C(=C2/C(=O)N(c3ccccc3)N=C2C)c2ccc(Br)cc2)c1OC do in these assays?
L major viab: 100*; KCC2 mod: 0.81; Calpain2 inh: 3; WT yeast gro inh: 6

Results for COC(=O)c1c(NC(=O)CCC(=O)O)sc(Cc2ccccc2)c1C ?
ROMK mod: 1.5; KCC2 mod: -0.91; Calpain2 inh: 6

What do the screens show for `COc1cccc(NC(=O)COc2c(F)c(F)c(C(F)(F)F)c(F)c2F)c1`?
ROMK mod: 0.019; L major viab: 2; KCC2 mod: -0.039; Calpain2 inh: 22; WT yeast gro inh: -8

What do the screens show for `COc1cccc(-c2cc(C(=O)Nc3cnn(Cc4ccc(F)cc4)c3)no2)c1`?
L major viab: 0; KCC2 mod: 0.1; Calpain2 inh: -22; WT yeast gro inh: -20

Results for COc1ccnc(CSC(N)=Nc2cccc(C(F)(F)F)c2)c1 ?
ROMK mod: -0.42; L major viab: -3; KCC2 mod: 1.1; Calpain2 inh: -5; WT yeast gro inh: 22

What do the screens show for `O=c1c2ccccc2nc(/C=C/c2ccc([N+](=O)[O-])cc2)n1CCCO`?
ROMK mod: -0.88; L major viab: 60*; KCC2 mod: -0.38; Calpain2 inh: 2; WT yeast gro inh: -8

What do the screens show for `CCCCNCCOCCSc1ccc(Cl)cc1`?
L major viab: 99*; KCC2 mod: 0.33; Calpain2 inh: -13; WT yeast gro inh: 3

What do the screens show for `O=C(CC1CC2CCC1C2)OCC(=O)c1c[nH]c2ccccc12` (stereo not drawn)?
L major viab: 72*; KCC2 mod: -2.4; Calpain2 inh: 79*; WT yeast gro inh: 31

Results for Cc1ccc(-n2c(C)cc(/C=N/NC(N)=S)c2C)cc1 ?
L major viab: 100*; KCC2 mod: 0.14; Calpain2 inh: 8; WT yeast gro inh: -19

Results for Cc1cc(NS(=O)(=O)c2ccc(NC(=S)NC(=O)c3ccc(C(C)(C)C)cc3)cc2)no1 ?
ROMK mod: 1; L major viab: 11; Calpain2 inh: 63*; WT yeast gro inh: 3

What do the screens show for `Cc1cc(NC(=S)NC(=O)/C=C/c2ccc(S(=O)(=O)N3CCOCC3)cc2)ccc1Br`?
ROMK mod: 0.019; L major viab: 45; KCC2 mod: 1.2; Calpain2 inh: -132; WT yeast gro inh: 9

What do the screens show for `COc1ccc(NC(=S)N2CCCC2c2ccc(OC)c(OC)c2)cc1` (stereo not drawn)?
ROMK mod: -0.61; L major viab: -9; KCC2 mod: -0.54; Calpain2 inh: -23; WT yeast gro inh: 8

What do the screens show for `COc1cc(OC)cc(C(=O)Nc2ccc(S(=O)(=O)Nc3nc(C)cc(C)n3)cc2)c1`?
ROMK mod: -0.031; L major viab: -5; Calpain2 inh: -30; WT yeast gro inh: -1

How did CNCCCOc1ccc(Cl)cc1C(C)(C)C do in these assays?
ROMK mod: -3.1; L major viab: 99*; KCC2 mod: 0.89; Calpain2 inh: 5; WT yeast gro inh: 29

Results for CN=c1scc(-c2ccccc2Br)n1/N=C/c1ccc[nH]1 ?
ROMK mod: 1.4; L major viab: 14; KCC2 mod: -0.14; Calpain2 inh: 2; WT yeast gro inh: 73*

How did COc1ccc(/C=N/Nc2cc(N3CCCC3)nc(N3CCCC3)n2)cc1 do in these assays?
ROMK mod: -0.35; L major viab: 95*; KCC2 mod: 0.024; Calpain2 inh: -24; WT yeast gro inh: 75*

Results for CCCc1ccc(C(=O)Cn2nc(C(=O)O)c3ccccc3c2=O)cc1 ?
ROMK mod: 0.62; L major viab: -7; KCC2 mod: 0.11; Calpain2 inh: 10; WT yeast gro inh: 4

What do the screens show for `CCOC(=O)C1CCCN(C(=O)c2ccc(Cl)c(S(=O)(=O)N3CCCCCC3)c2)C1` (stereo not drawn)?
ROMK mod: -0.052; L major viab: 0; KCC2 mod: 0.069; Calpain2 inh: 2; WT yeast gro inh: 17

How did COc1cc(C2NC(=O)CS2)cc(OC)c1OC (stereo not drawn) do in these assays?
ROMK mod: -0.041; L major viab: 86*; KCC2 mod: -0.41; Calpain2 inh: 29; WT yeast gro inh: -4

How did CC1(C)CC(=O)c2c(O)cc(OCc3ccc([N+](=O)[O-])cc3)cc2O1 do in these assays?
L major viab: -6; Calpain2 inh: -25; WT yeast gro inh: 83*

How did O=[N+]([O-])c1cc(/C=N/N/C(=N/c2ccccn2)c2ccccn2)ccc1O do in these assays?
ROMK mod: -0.56; L major viab: 52*; KCC2 mod: -1.2; Calpain2 inh: 13; WT yeast gro inh: 6

How did CSc1nc2ccc3nc(NC(=O)C4COc5ccccc5O4)sc3c2s1 (stereo not drawn) do in these assays?
L major viab: 78*; KCC2 mod: 0.079; Calpain2 inh: -98; WT yeast gro inh: 6

Results for CCOCCCNC(=O)C1CCCN1C(=O)Nc1ccccc1[N+](=O)[O-] (stereo not drawn) ?
ROMK mod: -0.85; L major viab: -6; Calpain2 inh: 26; WT yeast gro inh: 2
